Laboratory results as given in PubChem BioAssay (NCATS).
Records with an inconclusive call do not appear. The source made the active and inactive calls. The call rests on the fitted dose curve; in most records, active means well fitted curve in the direction sought with a large enough effect; inconclusive means small, poorly fitted or top-dose-only effect, or another doubt; inactive means no such curve, though single readings can be large; an effect the other way counts as inactive or inconclusive.

Experiment: qHTS assay for measurement of the activity of small molecule inhibitors on Zika virus induced Caspase-3 activity in human astrocytoma cells (AID 1224859);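 further: plate controls were ZIKV-infected untreated cells for no effect and uninfected cells for full effect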
Conditions: SNB-19 ZIKV-induced caspase-3/7, luminescence, 6 h; series mostly up to 45.7 µM; activity change, negative = inhibition: at the top concentration
In short: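 Inhibition of Zika-induced caspase-3/7 activity: SNB-19 cells, 1 h compound pretreatment, ZIKV 2 FFU/cell for 6 h at 37 C, Caspase-Glo luminescence read-out.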

Question: For CCCCCCCCNC(C)C(O)c1ccc(SC(C)C)cc1 (stereo not given), which “activity change, negative = inhibition” value is on record?
Answer: 0.778% (inactive)

Question: With CC(=O)NCCCCCC(=O)O as the compound, how does the “activity change, negative = inhibition” value read?
Answer: -2.25% (inactive)

Question: For CN1CCC(OC(c2ccccc2)c2ccccc2)CC1, which “activity change, negative = inhibition” value is on record?
Answer: -24.7% (inactive)

Experiment: qHTS assay to identify small molecule inhibitors of chordoma cells - UCH-1 (AID 1259355); further: nearly all actives have a fitted effect of over 55% in size; further: potency means the concentration at half of the fitted maximal effect; on activity, negative = inhibition: on the % scale 0 is the no-effect control and ±100 the full control effect
Conditions: UCH-1 chordoma viability, CellTiter-Glo, 48 h, combination, with auranofin plus four topoisomerase inhibitors; series mostly up to 46.1 µM; activity, negative = inhibition: at the top concentration
In short: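 Cells (800/well) were seeded and left overnight at 37 C, 5% CO2, then treated with drugs at 15 concentrations plus a combination mix of auranofin, camptothecin, doxorubicin, rubitecan and topotecan. Viability after 48hr was read by CellTiter-Glo luminescence.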

Question: Which “activity, negative = inhibition” value does the source give for CCC(CC)(CC(=O)Nc1cccc(/C=C/c2nc(C3CCC3)cs2)c1)C(=O)O here?
Answer: 8.56% (inactive)

Question: For CC(C)Cn1cnc2c1c(=O)n(C)c(=O)n2C, which “activity, negative = inhibition” value is on record?
Answer: -22.1% (inactive)

Question: For CN1CCN(CCC(=O)N2c3ccccc3Sc3ccc(C(F)(F)F)cc32)CC1, which “activity, negative = inhibition” value is on record?
Answer: -14.4% (inactive)

Question: For Nc1nc(N)c(-c2ccccc2)s1, which “activity, negative = inhibition” value is on record?
Answer: -1.85% (inactive)

Question: Which “activity, negative = inhibition” value does the source give for O=[N+]([O-])c1ccc(/C=N\O)o1 here?
Answer: -19.9% (inactive)

Question: With CC(C)Cc1ccc(CC(=O)O)cc1 as the compound, how does the “activity, negative = inhibition” value read?
Answer: 2.2% (inactive)

Question: For O=C(N/N=C/c1ccc([N+](=O)[O-])o1)c1ccc(O)cc1, which “activity, negative = inhibition” value is on record?
Answer: 2.03% [at 20.6 µM] (inactive)

Question: For FC1(F)C(F)(F)C(F)(F)C2(F)C(F)(F)C(F)(F)C(F)(F)C(F)(F)C2(F)C1(F)F (stereo not given), which “activity, negative = inhibition” value is on record?
Answer: 1.1% (inactive)

Question: For O=C(CCN1CCN2CCCC2C1)N1c2ccccc2Sc2ccc(Cl)cc21 (stereo not given), which “activity, negative = inhibition” value is on record?
Answer: -35.1% (inactive)

Question: Which “activity, negative = inhibition” value does the source give for N=C(N)N1CCc2ccccc2C1 here?
Answer: -7.18% (inactive)

Question: For COc1cc([C@H]2Oc3cc([C@H]4Oc5cc(O)cc(O)c5C(=O)[C@@H]4O)ccc3O[C@@H]2CO)ccc1O, which “activity, negative = inhibition” value is on record?
Answer: -16.7% (inactive)

Question: With c1ccc(CC2=NCCN2)cc1 as the compound, how does the “activity, negative = inhibition” value read?
Answer: -1.43% [at 20.6 µM] (inactive)

Question: For OCCOCCN1CCN(C2=Nc3ccccc3Sc3ccccc32)CC1, which “activity, negative = inhibition” value is on record?
Answer: -14% (inactive)

Question: With O=C(Nc1ncc([N+](=O)[O-])s1)c1cccs1 as the compound, how does the Potency read?
Answer: 14.1 µM (active)

Question: With COc1ccc(CCN(C)CCCN2CCc3cc(OC)c(OC)cc3CC2=O)cc1OC as the compound, how does the “activity, negative = inhibition” value read?
Answer: -9.79% (inactive)

Question: With COc1ccc(S(=O)(=O)N2c3ccc(Cl)cc3[C@@](O)(c3ccccc3Cl)[C@H]2C(=O)N2CCC[C@@H]2C(N)=O)cc1OC as the compound, how does the “activity, negative = inhibition” value read?
Answer: -29.1% (inactive)

Question: For CCOc1ccccc1OCCN[C@H](C)Cc1ccc(OC)c(S(N)(=O)=O)c1, which “activity, negative = inhibition” value is on record?
Answer: -3.34% (inactive)

Question: Which “activity, negative = inhibition” value does the source give for CCc1nn(CCCN2CCN(c3cccc(Cl)c3)CC2)c(=O)n1CCOc1ccccc1 here?
Answer: -21.3% (inactive)

Question: For NC1CCN(c2nc3c(cc2F)c(=O)c(C(=O)O)cn3-c2ccc(F)cc2F)C1 (stereo not given), which “activity, negative = inhibition” value is on record?
Answer: -0.938% (inactive)

Question: Which “activity, negative = inhibition” value does the source give for O=C(Nc1cccc(C2=NCCN2)c1)Nc1cccc(C2=NCCN2)c1 here?
Answer: 6.95% (inactive)

Question: Which “activity, negative = inhibition” value does the source give for CCCCCCCCCCCCCC[N+](C)(C)Cc1ccccc1 here?
Answer: -10.5% (inactive)

Question: With CC1(C)OC[C@@H]2O[C@@]3(C(=O)O)OC(C)(C)O[C@H]3[C@@H]2O1 as the compound, how does the “activity, negative = inhibition” value read?
Answer: -9.34% (inactive)

Question: For C#C[C@]1(O)CC[C@H]2[C@@H]3CCC4=CC(=O)CC[C@@H]4[C@H]3CC[C@@]21CC, which “activity, negative = inhibition” value is on record?
Answer: -7.56% (inactive)

Question: With NCc1ccccc1Sc1ccccc1CO as the compound, how does the “activity, negative = inhibition” value read?
Answer: -12.8% (inactive)

Question: For CCC(C(=O)OCCOCCN(CC)CC)c1ccccc1 (stereo not given), which “activity, negative = inhibition” value is on record?
Answer: -13.6% (inactive)

Question: With OC[C@H]1O[C@@H]2O[C@H]3[C@H](O)[C@@H](O)[C@@H](O[C@H]4[C@H](O)[C@@H](O)[C@@H](O[C@H]5[C@H](O)[C@@H](O)[C@@H](O[C@H]6[C@H](O)[C@@H](O)[C@@H](O[C@H]7[C@H](O)[C@@H](O)[C@@H](O[C@H]8[C@H](O)[C@@H](O)[C@@H](O[C@H]1[C@H](O)[C@H]2O)O[C@@H]8CO)O[C@@H]7CO)O[C@@H]6CO)O[C@@H]5CO)O[C@@H]4CO)O[C@@H]3CO as the compound, how does the “activity, negative = inhibition” value read?
Answer: -12.5% (inactive)

Question: Which “activity, negative = inhibition” value does the source give for CCN(CC)CCOC(=O)C1(c2ccccc2)CCCC1 here?
Answer: -1.94% (inactive)

Question: Which “activity, negative = inhibition” value does the source give for CCCCCCCCCCCCCCCCO here?
Answer: -9.85% (inactive)

Question: With O=C(CCCN1CC=C(n2c(=O)[nH]c3ccccc32)CC1)c1ccc(F)cc1 as the compound, how does the “activity, negative = inhibition” value read?
Answer: -1.25% (inactive)

Question: For NC(=O)C1(N2CCCCC2)CCN(CCCC(=O)c2ccc(F)cc2)CC1, which “activity, negative = inhibition” value is on record?
Answer: -4.17% (inactive)

Question: For CC(O)Cn1cnc2c1c(=O)n(C)c(=O)n2C (stereo not given), which “activity, negative = inhibition” value is on record?
Answer: -8.8% [at 20.6 µM] (inactive)

Question: For COc1cc(C(=O)NCc2ccc(OCCN(C)C)cc2)cc(OC)c1OC, which “activity, negative = inhibition” value is on record?
Answer: -28.2% [at 20.6 µM] (inactive)

Question: For CC[N+](C)(CC)CCOC(=O)C(O)(c1ccccc1)C1CCCCC1 (stereo not given), which “activity, negative = inhibition” value is on record?
Answer: -1.56% (inactive)

Question: With CCC1Nc2cc(Cl)c(S(N)(=O)=O)cc2S(=O)(=O)N1 (stereo not given) as the compound, how does the “activity, negative = inhibition” value read?
Answer: -25.6% (inactive)

Question: For CCCCCCCCNC(C)C(O)c1ccc(SC(C)C)cc1 (stereo not given), which Potency is on record?
Answer: 35.5 µM (active)

Question: With CC(=O)NCCCCCC(=O)O as the compound, how does the “activity, negative = inhibition” value read?
Answer: 6.85% (inactive)

Question: Which “activity, negative = inhibition” value does the source give for CN1CCC(OC(c2ccccc2)c2ccccc2)CC1 here?
Answer: -13.4% [at 20.6 µM] (inactive)
